The source of these data is PMC13541613, “GHT-SELEX demonstrates unexpectedly high intrinsic sequence specificity and complex DNA binding of many human transcription factors”.

Common to all, as to assay: HT-SELEX; 20 mM HEPES pH 7, 140 mM KCl, 5 mM NaCl, 1 mM K2HPO4, 2 mM MgSO4, 100 uM EGTA, ZnSO4, 0.1% Tween20; room temperature, 1 h; high values mean tight binding
Common to all, as to conditions: protein: ivt; tags: eGFP (N-terminal); dsDNA, one strand shown

The target in one test is ZNF721 full-length (Homo sapiens, UniProt Q8TF20-2 1-923). The method in brief: (§1)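 A tagged transcription factor, either full-length or its DNA-binding-domain fragment, was made in HEK293 lysate or cell-free extract, immobilised on beads and incubated with a randomized 40-base DNA library for 1 h at room temperature in HEPES/KCl low-stringency buffer containing Tween20. Washed beads were heat-eluted, and the bound DNA was PCR-amplified over successive cycles and Illumina-sequenced at ~3 million 60 bp reads per sample. The binding signal is the relative k-mer count in selected reads, where a higher value means tighter binding.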
Sequence of ZNF721 full-length (Q8TF20 other isoform, or with tags, fused parts or gaps): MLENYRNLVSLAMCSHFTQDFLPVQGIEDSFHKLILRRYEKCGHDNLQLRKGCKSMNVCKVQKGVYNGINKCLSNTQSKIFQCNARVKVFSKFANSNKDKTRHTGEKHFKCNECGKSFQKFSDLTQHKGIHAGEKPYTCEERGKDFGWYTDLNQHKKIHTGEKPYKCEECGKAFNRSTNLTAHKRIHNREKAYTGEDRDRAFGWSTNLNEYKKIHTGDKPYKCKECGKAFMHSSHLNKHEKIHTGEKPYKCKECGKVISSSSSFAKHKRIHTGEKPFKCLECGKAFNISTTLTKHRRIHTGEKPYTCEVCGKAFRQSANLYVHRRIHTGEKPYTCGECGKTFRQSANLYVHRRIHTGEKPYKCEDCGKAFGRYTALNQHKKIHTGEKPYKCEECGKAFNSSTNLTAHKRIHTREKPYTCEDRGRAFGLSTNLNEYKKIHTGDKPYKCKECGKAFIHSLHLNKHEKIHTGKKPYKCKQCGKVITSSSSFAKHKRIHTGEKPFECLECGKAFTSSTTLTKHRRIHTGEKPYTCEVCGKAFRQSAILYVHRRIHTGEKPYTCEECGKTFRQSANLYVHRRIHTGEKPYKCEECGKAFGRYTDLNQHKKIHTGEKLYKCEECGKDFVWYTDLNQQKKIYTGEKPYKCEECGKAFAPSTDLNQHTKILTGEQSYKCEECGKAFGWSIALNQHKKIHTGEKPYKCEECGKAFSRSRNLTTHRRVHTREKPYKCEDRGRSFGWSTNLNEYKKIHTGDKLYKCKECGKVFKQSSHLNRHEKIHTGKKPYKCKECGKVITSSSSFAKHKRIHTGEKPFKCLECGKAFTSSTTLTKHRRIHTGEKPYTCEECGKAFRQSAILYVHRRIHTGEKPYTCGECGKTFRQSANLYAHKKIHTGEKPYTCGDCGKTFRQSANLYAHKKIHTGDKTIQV

A further test addresses ZNF721 DBD1 (Homo sapiens, UniProt Q8TF20-2 29-461). An outline of the steps:
as §1

For a further test, the target named is ZNF721 DBD2 (Homo sapiens, UniProt Q8TF20-2 395-923). The method in brief: as §1
Sequence of ZNF721 DBD2 (Q8TF20 383-911): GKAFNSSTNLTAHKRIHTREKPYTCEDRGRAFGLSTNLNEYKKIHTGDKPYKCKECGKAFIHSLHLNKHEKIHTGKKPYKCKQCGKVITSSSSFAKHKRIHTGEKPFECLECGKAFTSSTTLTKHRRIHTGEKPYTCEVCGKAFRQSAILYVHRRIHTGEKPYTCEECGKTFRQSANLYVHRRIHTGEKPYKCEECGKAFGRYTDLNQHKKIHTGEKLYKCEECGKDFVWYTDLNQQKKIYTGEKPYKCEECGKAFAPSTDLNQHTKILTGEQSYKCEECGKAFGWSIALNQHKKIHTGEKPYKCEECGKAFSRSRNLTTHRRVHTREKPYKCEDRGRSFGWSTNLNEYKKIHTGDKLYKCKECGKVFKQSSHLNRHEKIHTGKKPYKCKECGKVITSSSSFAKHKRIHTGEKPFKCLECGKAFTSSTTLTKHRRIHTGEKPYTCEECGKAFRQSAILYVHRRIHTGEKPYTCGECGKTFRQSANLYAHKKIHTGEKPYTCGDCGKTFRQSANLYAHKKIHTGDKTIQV

Sequence of ZNF721 DBD1 (Q8TF20 17-449): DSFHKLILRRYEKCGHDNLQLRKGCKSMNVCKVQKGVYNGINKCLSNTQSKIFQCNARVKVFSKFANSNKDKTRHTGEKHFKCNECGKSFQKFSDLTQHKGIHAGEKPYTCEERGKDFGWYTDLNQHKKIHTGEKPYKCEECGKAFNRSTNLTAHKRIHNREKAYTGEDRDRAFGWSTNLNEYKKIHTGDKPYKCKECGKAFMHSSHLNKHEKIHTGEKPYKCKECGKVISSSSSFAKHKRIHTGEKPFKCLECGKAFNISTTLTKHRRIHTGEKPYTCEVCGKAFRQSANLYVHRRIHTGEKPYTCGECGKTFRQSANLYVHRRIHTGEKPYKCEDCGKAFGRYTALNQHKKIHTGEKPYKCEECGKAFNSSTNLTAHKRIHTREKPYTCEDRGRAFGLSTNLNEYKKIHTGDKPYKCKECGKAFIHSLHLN

As for ACCACCCCGC, the binding signal with ZNF721 full-length was 0.104 relative 10-mer count; in the test with ZNF721 DBD1 it was 0.00358 relative 10-mer count; with ZNF721 DBD2 it was 0.00252 relative 10-mer count.

For the sequence CCGCCCACCA, the binding signal was 0.143 relative 10-mer count in the test with ZNF721 full-length, 0.00477 relative 10-mer count with ZNF721 DBD1 and 0.00156 relative 10-mer count with ZNF721 DBD2.

Turning to CCCCACCCTC, the binding signal in the test with ZNF721 full-length was 0.21 relative 10-mer count; with ZNF721 DBD1, 0.00986 relative 10-mer count; in the test with ZNF721 DBD2, 0.00599 relative 10-mer count.

Consider CCCGCTCCCC, for which the binding signal in the test with ZNF721 full-length was 0.13 relative 10-mer count; in the test with ZNF721 DBD1, 0.00527 relative 10-mer count.

Take ACCCGCCCCC: the binding signal was found to be 0.153 relative 10-mer count with ZNF721 full-length and 0.005 relative 10-mer count in the test with ZNF721 DBD1.

On to GCCCCACCGC, for which the binding signal with ZNF721 full-length is 0.104 relative 10-mer count; with ZNF721 DBD1, 0.00271 relative 10-mer count; with ZNF721 DBD2, 0.00407 relative 10-mer count.

As for CGCCACCCCA, the binding signal in the test with ZNF721 full-length is 0.135 relative 10-mer count; with ZNF721 DBD1, 0.00358 relative 10-mer count; with ZNF721 DBD2 it was 0.00192 relative 10-mer count.

As to CACACCCACC, the figures for the binding signal with ZNF721 full-length, in the test with ZNF721 DBD1 and in the test with ZNF721 DBD2 were 0.135 relative 10-mer count, 0.00651 relative 10-mer count and 0.00695 relative 10-mer count, respectively.

CACCCACACC: the binding signal in the test with ZNF721 full-length is 0.127 relative 10-mer count; in the test with ZNF721 DBD1, 0.0061 relative 10-mer count; in the test with ZNF721 DBD2 it was 0.00395 relative 10-mer count.

Regarding CTACCCCCCC, the binding signal with ZNF721 full-length stood at 0.105 relative 10-mer count; in the test with ZNF721 DBD1, 0.00427 relative 10-mer count; in the test with ZNF721 DBD2 it was 0.00312 relative 10-mer count.

On to AGCGTTTCCA, for which the binding signal with ZNF721 full-length was found to be 0.214 relative 10-mer count; in the test with ZNF721 DBD1, 0.00252 relative 10-mer count; with ZNF721 DBD2, 0.459 relative 10-mer count.

Regarding GCCCTCCCCC, the binding signal stood at 0.163 relative 10-mer count with ZNF721 full-length, 0.00716 relative 10-mer count with ZNF721 DBD1 and 0.00911 relative 10-mer count with ZNF721 DBD2.

Consider CCTACCCACC, for which the results for the binding signal with ZNF721 full-length, with ZNF721 DBD1 and with ZNF721 DBD2 were 0.124 relative 10-mer count, 0.00546 relative 10-mer count and 0.0101 relative 10-mer count, respectively.

With ACCCCCCCGC, the binding signal came out at 0.112 relative 10-mer count with ZNF721 full-length, 0.00248 relative 10-mer count with ZNF721 DBD1 and 0.003 relative 10-mer count with ZNF721 DBD2.

In the case of AGGGTGGGGG, the binding signal with ZNF721 full-length was found to be 0.202 relative 10-mer count; with ZNF721 DBD1, 0.0102 relative 10-mer count; with ZNF721 DBD2, 0.00563 relative 10-mer count.

Regarding AGCGTCTCCA, the results for the binding signal with ZNF721 full-length, in the test with ZNF721 DBD1 and with ZNF721 DBD2 were 0.271 relative 10-mer count, 0.0472 relative 10-mer count and 0.388 relative 10-mer count, respectively.

On to CCGCGCCCCC, for which the binding signal worked out at 0.115 relative 10-mer count with ZNF721 full-length, 0.00427 relative 10-mer count with ZNF721 DBD1 and 0.0018 relative 10-mer count with ZNF721 DBD2.

Regarding AAAAAAAAGC, the results for the binding signal with ZNF721 full-length, with ZNF721 DBD1 and with ZNF721 DBD2 were 0.653 relative 10-mer count, 0.113 relative 10-mer count and 0.125 relative 10-mer count, respectively.

CACCTCCCCA: the results for the binding signal with ZNF721 full-length, with ZNF721 DBD1 and in the test with ZNF721 DBD2 were 0.115 relative 10-mer count, 0.00505 relative 10-mer count and 0.00348 relative 10-mer count, respectively.

With ACCCCCACCC, the binding signal with ZNF721 full-length stood at 0.267 relative 10-mer count; with ZNF721 DBD1, 0.0108 relative 10-mer count; in the test with ZNF721 DBD2, 0.0036 relative 10-mer count.

For CCGACCCACC, the binding signal was determined as 0.115 relative 10-mer count in the test with ZNF721 full-length, 0.00367 relative 10-mer count with ZNF721 DBD1 and 0.00467 relative 10-mer count with ZNF721 DBD2.

As to CCTCCCACCA, the binding signal with ZNF721 full-length stood at 0.115 relative 10-mer count; in the test with ZNF721 DBD1 it was 0.00784 relative 10-mer count; in the test with ZNF721 DBD2 it was 0.00491 relative 10-mer count.

As for CAACCCCACC, the binding signal with ZNF721 full-length worked out at 0.149 relative 10-mer count; in the test with ZNF721 DBD1 it was 0.00454 relative 10-mer count; in the test with ZNF721 DBD2 it was 0.00384 relative 10-mer count.

ACCCCCCACC: the binding signal with ZNF721 full-length was 0.257 relative 10-mer count; in the test with ZNF721 DBD1, 0.0107 relative 10-mer count; in the test with ZNF721 DBD2, 0.00491 relative 10-mer count.

Turning to CGCCCCGCCC, the binding signal in the test with ZNF721 full-length was found to be 0.139 relative 10-mer count; in the test with ZNF721 DBD1, 0.00555 relative 10-mer count; in the test with ZNF721 DBD2, 0.00132 relative 10-mer count.

Take GGGAGGGGGA: the binding signal was found to be 0.161 relative 10-mer count in the test with ZNF721 full-length, 0.00752 relative 10-mer count with ZNF721 DBD1 and 0.00395 relative 10-mer count with ZNF721 DBD2.

Regarding CCGCCTCCCC, the binding signal was found to be 0.155 relative 10-mer count with ZNF721 full-length, 0.00798 relative 10-mer count in the test with ZNF721 DBD1 and 0.00204 relative 10-mer count in the test with ZNF721 DBD2.

For ACCCCCCCCC, the binding signal in the test with ZNF721 full-length was 0.143 relative 10-mer count; with ZNF721 DBD1, 0.00362 relative 10-mer count; with ZNF721 DBD2 it was 0.0018 relative 10-mer count.

As for CTTTTTTTTC, the binding signal came out at 0.171 relative 10-mer count in the test with ZNF721 full-length, 0.0293 relative 10-mer count with ZNF721 DBD1 and 0.0669 relative 10-mer count with ZNF721 DBD2.

For the sequence CACACCCCAC, the results for the binding signal with ZNF721 full-length, with ZNF721 DBD1 and with ZNF721 DBD2 were 0.123 relative 10-mer count, 0.00394 relative 10-mer count and 0.00419 relative 10-mer count, respectively.

Regarding TCCCCCACCA, the binding signal with ZNF721 full-length amounted to 0.114 relative 10-mer count; with ZNF721 DBD1 it was 0.00527 relative 10-mer count; in the test with ZNF721 DBD2, 0.00407 relative 10-mer count.

Consider CCCCGTCCCC, for which the binding signal is 0.212 relative 10-mer count with ZNF721 full-length, 0.00789 relative 10-mer count with ZNF721 DBD1 and 0.00192 relative 10-mer count with ZNF721 DBD2.

Turning to GCCCCACCCA, the binding signal was 0.13 relative 10-mer count with ZNF721 full-length, 0.00404 relative 10-mer count with ZNF721 DBD1 and 0.00515 relative 10-mer count in the test with ZNF721 DBD2.

With CTTCATACAC, the binding signal amounted to 0.291 relative 10-mer count with ZNF721 full-length, 0.384 relative 10-mer count with ZNF721 DBD1 and 0.00132 relative 10-mer count with ZNF721 DBD2.

Turning to CACCCACCAC, the binding signal in the test with ZNF721 full-length came to 0.196 relative 10-mer count; with ZNF721 DBD1 it was 0.00949 relative 10-mer count; in the test with ZNF721 DBD2, 0.00779 relative 10-mer count.

For CCCACAACCC, the binding signal turned out to be 0.106 relative 10-mer count in the test with ZNF721 full-length, 0.00431 relative 10-mer count with ZNF721 DBD1 and 0.00348 relative 10-mer count with ZNF721 DBD2.

For GCTTTTTTTA, the binding signal in the test with ZNF721 full-length is 0.176 relative 10-mer count; in the test with ZNF721 DBD1, 0.0317 relative 10-mer count; with ZNF721 DBD2 it was 0.0453 relative 10-mer count.

For AAAAAAAAAC, the binding signal with ZNF721 full-length came to 0.134 relative 10-mer count; with ZNF721 DBD1, 0.00229 relative 10-mer count; with ZNF721 DBD2, 0.0808 relative 10-mer count.

For CCACCAACCC, the binding signal with ZNF721 full-length turned out to be 0.156 relative 10-mer count; with ZNF721 DBD1, 0.0067 relative 10-mer count; with ZNF721 DBD2, 0.00491 relative 10-mer count.

For AAAAAGCATC, the results for the binding signal in the test with ZNF721 full-length, in the test with ZNF721 DBD1 and with ZNF721 DBD2 were 0.123 relative 10-mer count, 0.0262 relative 10-mer count and 0.0225 relative 10-mer count, respectively.

AAAGCAGCAT: the binding signal with ZNF721 full-length was 0.31 relative 10-mer count; with ZNF721 DBD1, 0.00202 relative 10-mer count; in the test with ZNF721 DBD2, 0.366 relative 10-mer count.

Turning to GCAGCATACC, the figures for the binding signal in the test with ZNF721 full-length, with ZNF721 DBD1 and with ZNF721 DBD2 were 0.151 relative 10-mer count, 0.00147 relative 10-mer count and 0.158 relative 10-mer count, respectively.

On to CCCCCCGCCA, for which the binding signal came to 0.113 relative 10-mer count with ZNF721 full-length, 0.00445 relative 10-mer count in the test with ZNF721 DBD1 and 0.00372 relative 10-mer count with ZNF721 DBD2.
